Calls of active or inactive are those of the source.
Key:
Albumin (Bos taurus) = Albumin (Bos taurus) (UniProt P02769); assay: bovine serum albumin binders on microarray, profiling panel, artefact control for SMM control protein annotation, biochemical, small-molecule microarray, Alexa647 label, 635/667 nm fluorescence (AID 1118); conditions: BSA-A647 binding, fluorescence 635 nm, higher = more signal;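 note: score merges 667 nm emission intensity and signal-to-noise per printed compound spot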
[1] = small-molecule microarray binders of probe aXIP, primary screen, biochemical, NeuroSMM set, 635/667 nm fluorescence (AID 1119); conditions: higher = more signal, called active from +8 up or from −8 down;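 note: probe is the protein aXip251-270 applied at 1 µg/mL to compound-printed slides; binding of probe to printed compounds measured as 667 nm fluorescence plus signal to noise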
[2] = small-molecule binders of probe aNOTCH3, primary screen, biochemical, small-molecule microarray, 635/667 nm fluorescence (AID 1120); conditions: higher = more signal;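 note: probe is a biotin-tagged antibody raised against NOTCH3 rather than NOTCH3 protein; score merges spot fluorescence near 667 nm with spot signal to noise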
[3] = small-molecule binders of probe aNOTCH2, primary screen, biochemical, small-molecule microarray, 635/667 nm fluorescence (AID 1121); conditions: higher = more signal;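 note: score merges feature fluorescence read at 667 nm with its signal to noise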
[4] = target: Carbonic anhydrase 2 (Homo sapiens) (UniProt P00918); assay: CAII small-molecule binders, profiling panel, biochemical, small-molecule microarray, Alexa647-labelled CAII (AID 1122); conditions: CAII-A647 binding fluorescence, higher = more signal
[5] = COS7 lysate on small-molecule microarray, probe aHis, 635 nm (AID 1123); conditions: COS7 cell lysate, fluorescence, higher = more signal;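 note: z-score combines 667nm fluorescence intensity with signal-to-noise per printed compound spot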
[6] = compound binding in COS7 lysate, probe aLAP1, primary screen, cell lysate, small-molecule microarray (AID 1124); conditions: probe aLAP1, fluorescence, higher = more signal;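 note: lysate comes from COS7 cells expressing LAP1 and is applied at 0.3 µg/mL; score merges spot fluorescence near 667 nm with signal-to-noise over triplicate slides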
Sam68 (KHDRBS1) = assay: Sam68 small-molecule binders, primary screen, biochemical, small-molecule microarray, 635 nm fluorescence (AID 1125); conditions: small-molecule microarray binding, higher = more signal;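 note: score merges 667 nm channel intensity with signal to noise over triplicate slides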
[7] = tested on: Chordin-like protein 2 (CHRDL2); assay: CHRDL2 small-molecule binders, primary screen, biochemical, small-molecule microarray, 635 nm fluorescence (AID 1126); conditions: small-molecule microarray binding, fluorescence 635 nm; higher = more signal;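 note: printed compound slides probed with Chrdl2 protein at 4 µg/mL for 1 h at 4 C; score merges 667 nm emission intensity with signal to noise over three replicate slides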
[8] = target: Concanavalin-A (Canavalia ensiformis) (UniProt P02866); assay: ConA small-molecule binders, primary screen, artefact control for SMM control protein annotation, biochemical, small-molecule microarray, Alexa647 label, 635 nm (AID 1127); conditions: ConA-A647 binding fluorescence, higher = more signal;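 note: z combines 667 nm emission intensity with signal-to-noise across three replicate slides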
Sequence of Concanavalin-A (Canavalia ensiformis) (P02866 whole entry, looked up): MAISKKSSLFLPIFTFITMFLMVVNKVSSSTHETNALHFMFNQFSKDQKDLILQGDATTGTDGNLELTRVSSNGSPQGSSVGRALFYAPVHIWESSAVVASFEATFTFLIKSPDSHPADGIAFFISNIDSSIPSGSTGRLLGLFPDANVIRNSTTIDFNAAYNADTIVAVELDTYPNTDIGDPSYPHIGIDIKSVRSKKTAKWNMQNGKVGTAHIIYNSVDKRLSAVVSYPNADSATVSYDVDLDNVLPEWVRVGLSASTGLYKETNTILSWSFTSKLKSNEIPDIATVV

[9] = anti-His antibody binders, primary screen, artefact control for SMM control protein annotation, biochemical, small-molecule microarray, 635 nm fluorescence (AID 1128); conditions: anti-His Alexa647 antibody binding, higher = more signal;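 note: score merges feature fluorescence with signal-to-noise for each printed compound spot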
[10] = tested on: Human papillomavirus type 1a E7 protein (residues 1-88); assay: HPV1a E7 small-molecule binders, primary screen, biochemical, small-molecule microarray, residues 1-88, 635 nm (AID 1129); conditions: small-molecule microarray binding, fluorescence 635 nm; higher = more signal
[11] = target: Focal adhesion kinase 1 (Homo sapiens) (UniProt Q05397); assay: small-molecule microarray binders of FAK, primary screen, biochemical, 635/667 nm fluorescence, BSA, DTT (AID 1130); conditions: PTK2 binding, 635 nm fluorescence, higher = more signal;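 note: composite of spot emission at 667 nm and signal to noise over triplicate slides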
Sequence of Focal adhesion kinase 1 (Homo sapiens) (Q05397 whole entry, looked up): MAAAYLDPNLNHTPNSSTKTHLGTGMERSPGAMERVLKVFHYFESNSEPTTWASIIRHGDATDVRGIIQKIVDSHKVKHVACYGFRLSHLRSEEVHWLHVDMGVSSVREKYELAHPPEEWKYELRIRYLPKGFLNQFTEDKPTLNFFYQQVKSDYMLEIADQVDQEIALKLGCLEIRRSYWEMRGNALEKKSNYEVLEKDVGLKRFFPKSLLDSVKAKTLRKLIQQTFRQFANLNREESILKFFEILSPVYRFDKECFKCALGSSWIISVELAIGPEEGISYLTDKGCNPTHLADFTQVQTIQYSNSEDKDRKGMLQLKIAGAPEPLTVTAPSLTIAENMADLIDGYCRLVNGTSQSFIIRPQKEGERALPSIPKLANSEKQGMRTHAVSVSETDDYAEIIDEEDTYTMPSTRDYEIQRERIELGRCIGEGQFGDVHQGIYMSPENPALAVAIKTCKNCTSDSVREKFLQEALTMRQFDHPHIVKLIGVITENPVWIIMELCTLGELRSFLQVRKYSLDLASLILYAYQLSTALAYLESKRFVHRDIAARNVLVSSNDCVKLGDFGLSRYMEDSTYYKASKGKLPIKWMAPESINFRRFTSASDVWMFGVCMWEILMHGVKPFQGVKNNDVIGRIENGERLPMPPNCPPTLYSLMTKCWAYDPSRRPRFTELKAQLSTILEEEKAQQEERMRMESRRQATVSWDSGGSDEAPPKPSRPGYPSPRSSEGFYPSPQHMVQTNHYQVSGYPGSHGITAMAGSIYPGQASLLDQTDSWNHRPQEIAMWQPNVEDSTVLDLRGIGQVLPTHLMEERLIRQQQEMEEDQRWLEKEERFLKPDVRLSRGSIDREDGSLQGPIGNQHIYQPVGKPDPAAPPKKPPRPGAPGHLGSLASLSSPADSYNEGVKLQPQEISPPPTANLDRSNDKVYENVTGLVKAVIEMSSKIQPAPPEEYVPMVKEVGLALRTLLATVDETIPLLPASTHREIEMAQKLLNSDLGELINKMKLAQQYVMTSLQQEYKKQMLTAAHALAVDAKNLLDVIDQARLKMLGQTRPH

[12] = tested on: Fibrinogen (Alexa647-labelled); assay: fibrinogen binders on compound microarrays, profiling panel, artefact control for SMM control-protein annotation, biochemical, small-molecule microarray, 635/667 nm fluorescence (AID 1131); conditions: fibrinogen-A647 binding fluorescence, higher = more signal;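 note: z-score merges 667 nm fluorescence with per-spot signal-to-noise over triplicate slides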
[13] = target: Follistatin (Homo sapiens) (UniProt P19883); assay: follistatin binders on small-molecule microarrays, primary screen, biochemical, small-molecule microarray, 635/667 nm fluorescence (AID 1132); conditions: FST binding, 635 nm fluorescence, higher = more signal
Sequence of Follistatin (Homo sapiens) (P19883 whole entry, looked up): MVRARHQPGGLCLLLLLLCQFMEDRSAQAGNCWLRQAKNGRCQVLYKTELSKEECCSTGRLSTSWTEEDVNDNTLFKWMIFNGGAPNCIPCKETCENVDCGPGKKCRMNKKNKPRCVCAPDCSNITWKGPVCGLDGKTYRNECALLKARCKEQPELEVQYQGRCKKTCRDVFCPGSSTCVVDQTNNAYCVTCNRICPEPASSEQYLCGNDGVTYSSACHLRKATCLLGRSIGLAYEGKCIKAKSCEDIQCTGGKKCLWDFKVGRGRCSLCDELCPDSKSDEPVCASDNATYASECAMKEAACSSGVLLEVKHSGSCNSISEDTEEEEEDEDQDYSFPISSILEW

[14] = target: Fibroblast growth factor 2 (Homo sapiens) (UniProt P09038); assay: FGF2 binders on small-molecule microarrays, primary screen, biochemical, small-molecule microarray, 635/667 nm fluorescence (AID 1133); conditions: small-molecule microarray binding, FGF2, fluorescence 635/667; higher = more signal
Sequence of Fibroblast growth factor 2 (Homo sapiens) (P09038 whole entry, looked up): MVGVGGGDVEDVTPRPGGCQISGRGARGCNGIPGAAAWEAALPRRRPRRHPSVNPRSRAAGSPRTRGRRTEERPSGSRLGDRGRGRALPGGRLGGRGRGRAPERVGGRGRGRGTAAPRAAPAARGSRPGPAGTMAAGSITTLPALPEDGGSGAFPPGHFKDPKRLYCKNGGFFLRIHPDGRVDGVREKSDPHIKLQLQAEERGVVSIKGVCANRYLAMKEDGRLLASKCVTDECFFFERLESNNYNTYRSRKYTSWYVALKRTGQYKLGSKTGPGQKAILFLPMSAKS

[15] = mitochondrial membrane potential change in A549 cells, profiling panel, cell-based, JC-1 fluorescence, basal, 24 h, 100 nL (AID 1138); conditions: higher = more signal;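 note: A549 lung adenocarcinoma cells under basal conditions with no added stimulus; test concentration not given here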
Lefty1 = Lefty1 binders on small-molecule microarrays, primary screen, biochemical, small-molecule microarray, 635/667 nm fluorescence (AID 1139); conditions: small-molecule microarray binding, fluorescence 635/667; higher = more signal
[16] = tested on: wheat germ agglutinin (Triticum aestivum), Alexa647-labelled; assay: wheat germ agglutinin binders on compound microarrays, profiling panel, artefact control for SMM control-protein annotation, biochemical, small-molecule microarray, 635/667 nm fluorescence (AID 1140); conditions: WGA-A647 binding, 635 nm fluorescence, higher = more signal;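 note: score merges 667 nm feature emission with signal to noise over triplicate slides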
[17] = target: Luciferin 4-monooxygenase (Photinus pyralis) (UniProt P08659); assay: firefly luciferase enzyme inhibitors, primary screen, biochemical, luminescence, purified enzyme, 2006 set (AID 1141); conditions: SteadyGlo luminescence, 30 min, higher = more signal, called active from +8 up or from −8 down;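 note: cell-free assay with purified firefly luciferase at 100 ng per well in PBS; test concentration not given here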
Sequence of Luciferin 4-monooxygenase (Photinus pyralis) (P08659 whole entry, looked up): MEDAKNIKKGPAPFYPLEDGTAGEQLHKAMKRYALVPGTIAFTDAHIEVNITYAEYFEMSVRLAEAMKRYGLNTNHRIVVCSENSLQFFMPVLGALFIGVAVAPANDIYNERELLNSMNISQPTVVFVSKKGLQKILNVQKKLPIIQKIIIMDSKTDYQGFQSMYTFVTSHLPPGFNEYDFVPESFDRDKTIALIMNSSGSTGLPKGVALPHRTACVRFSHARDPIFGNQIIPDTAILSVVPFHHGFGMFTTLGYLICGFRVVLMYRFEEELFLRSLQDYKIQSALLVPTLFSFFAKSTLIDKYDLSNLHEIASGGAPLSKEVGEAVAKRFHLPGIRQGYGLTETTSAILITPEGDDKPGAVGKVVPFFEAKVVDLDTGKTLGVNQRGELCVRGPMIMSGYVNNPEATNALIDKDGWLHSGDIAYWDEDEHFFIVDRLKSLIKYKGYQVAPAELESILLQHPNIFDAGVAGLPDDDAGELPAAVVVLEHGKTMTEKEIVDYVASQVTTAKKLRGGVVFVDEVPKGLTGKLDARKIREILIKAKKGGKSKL

Sequence of Albumin (Bos taurus) (P02769 whole entry, looked up): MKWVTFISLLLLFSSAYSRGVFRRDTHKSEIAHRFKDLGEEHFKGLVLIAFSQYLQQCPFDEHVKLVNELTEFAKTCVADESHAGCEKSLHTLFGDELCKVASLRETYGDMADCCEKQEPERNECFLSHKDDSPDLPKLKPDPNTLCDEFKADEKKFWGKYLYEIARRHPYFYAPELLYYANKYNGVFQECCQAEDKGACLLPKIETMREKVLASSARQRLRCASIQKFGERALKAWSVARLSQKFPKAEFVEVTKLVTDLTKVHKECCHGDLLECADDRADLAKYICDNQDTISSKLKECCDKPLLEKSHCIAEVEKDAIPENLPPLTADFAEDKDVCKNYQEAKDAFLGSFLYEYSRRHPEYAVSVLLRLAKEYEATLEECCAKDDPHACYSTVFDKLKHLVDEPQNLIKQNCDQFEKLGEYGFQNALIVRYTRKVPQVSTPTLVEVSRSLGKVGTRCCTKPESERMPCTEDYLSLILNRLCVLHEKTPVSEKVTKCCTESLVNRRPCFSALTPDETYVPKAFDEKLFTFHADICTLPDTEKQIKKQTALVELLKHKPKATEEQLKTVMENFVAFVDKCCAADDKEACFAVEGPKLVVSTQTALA

Compound | composite z-score (Albumin (Bos taurus)) | composite Z-score [1] | composite z-score [2] | composite z-score [3] | composite z-score [4] | composite z-score [5] | composite z-score [6] | composite z-score (Sam68 (KHDRBS1)) | composite z-score [7] | composite z-score [8] | composite z-score [9] | composite z-score [10] | composite z-score [11] | composite z-score [12] | composite z-score [13] | composite z-score [14] | z-score [15] | composite z-score (Lefty1) | composite z-score [16] | z-score [17]
C=CC[C@@H]1C=C[C@H](ON=C[C@@H](NS(=O)(=O)c2ccc(C)cc2)[C@H](C)C=CCC(=O)OC)[C@@H](CO)O1 | 0.766 | 0.819 (inactive) | 0.0232 | -0.0393 | -0.277 | -0.327 | 0.0555 | -0.483 | 0.487 | -1.58 | 1.34 | -0.205 | -0.0954 | -0.193 | 0.774 | 0.349 | -0.0376 | 0.625 | 0.511 | 1.18 (inactive)
CN1CCc2nc(-c3ccccc3)c(-c3ccccc3)cc2C1 | 0.0013 | -0.341 (inactive) | -0.0343 | -0.115 | -0.132 | -0.0596 | -0.247 | -0.23 | 0.58 | 0.486 | 0.532 | 0.26 | 0.163 | 0.547 | 0.397 | 0.325 | 0.0181 | 0.256 | -0.0097 | -0.133 (inactive)
CC(C)C(=O)N[C@H]1CCCN1C(=O)C=Cc1ccccc1 | 0.564 | -0.087 (inactive) | 0.276 | 0.0062 | 0.267 | 0.253 | 0.0905 | 0.752 | 0.242 | 0.163 | 0.508 | 0.899 | 0.225 | -0.198 | 0.438 | 0.54 | -0.509 | 1.13 | -0.441 | -0.0726 (inactive)
COC(=O)[C@@H]1CC[C@H](C)[C@@H](c2ccc(C)cc2)N1C(=O)c1ccc(C=NOC[C@@H](O)[C@H]2O[C@@H]3OC(C)(C)O[C@@H]3[C@H]2O)cc1 | 0.333 | -0.187 (inactive) | -0.0014 | -0.128 | 0.368 | 0.424 | 0.228 | 1.02 | 0.402 | 0.736 | 0.266 | 1.03 | 0.158 | 0.953 | 0.49 | 0.63 | -1.78 | 0.367 | 0.506 | -0.297 (inactive)
CCOC(=O)[C@H](CC(C)C)NC(=O)CCC1CC(OC(=O)NCc2ccc3c(c2)OCO3)CC2(CCCC(COC(=O)NCCc3ccc(Cl)cc3)O2)O1 (stereo not given in full) | 0.619 | -0.232 (inactive) | 0.0116 | -0.159 | 0.232 | 0.817 | 0.127 | 1.11 | 0.359 | -0.0326 | 0.141 | 0.653 | 0.0146 | -0.092 | 0.62 | 0.671 | 0.387 | 1.14 | 0.669 | 0.621 (inactive)
CC(=O)OC[C@H]1O[C@H](CC=NOC[C@@H](O)[C@H]2O[C@@H]3OC(C)(C)O[C@@H]3[C@H]2O)C=C[C@@H]1OC(C)=O | 0.846 | 0.0765 (inactive) | 0.116 | -0.0934 | 0.298 | 0.548 | 0.79 | 0.883 | 0.0166 | 0.976 | 0.638 | 0.702 | 0.15 | 0.727 | 0.209 | 0.583 | -0.325 | 0.385 | -0.0993 | 0.94 (inactive)
